These results are taken from paper PMC13494018.

Unmarked numbers belong to inactive results. No rule for the calls is given here.

B1: d8r1_design_ppi_360_dldesign_0_cycle1_af2pred (protein)
chain: SEAYEKAVEEAAERVAALIKAAVAAGATPAEAWAAAAKKIEEERKKLKEKFGEEQAEEGARRITARAAKALLRAMAAREE
B2: d8r1_design_ppi_705_dldesign_0_cycle1_af2pred (protein)
chain: MSKLTQAMLHYGRALAAAVALADDPEAAGKAVSAEMAEAAKVAAAGSPEVQKQALEAGEIIVEQIKKVNPEVGAKAAEAVKTTLAKL
B3: d8r1_design_ppi_1305_dldesign_0_cycle1_af2pred (protein)
chain: MEAEKLAKELLEKAKELAALPMGEASKAAAALAKEYAAKNPEVALKAAKIAYEKAVKDPSVSSKVRQLLAAALAEATYELKKKKAAA
B4: d8r1_design_ppi_786_dldesign_0_cycle1_af2pred (protein)
chain: SEEKEKLKKLAEKARAGAEAAKADPSKAAEYGKEAYELAKEALPESIAELFKKAVEKNPVSGLAFLAAYAKYKAES
B5: d8r1_design_ppi_31_dldesign_0_cycle1_af2pred (protein)
chain: DKYSQMAEVWGMLSEVVARVAAELGPEAAEEAIKRAGEAASAAAKDVEEGEKKAKEVKEWADKQLAAAAA
B6: d8r1_design_ppi_59_dldesign_0_cycle1_af2pred (protein)
chain: MSELSEKLIEAAIAAHRAAAELAALGAPAEAAAHRAKAAKLFGEARKLIQEGDEEKAKKALEEAEALAAAAAAAAKKARAAAAAA
B7: d8r1_design_ppi_901_dldesign_0_cycle1_af2pred (protein)
chain: AAAAARADIATLLAFMTKAIAEGDESAANMAANGAIASGAKAGPELAAQAAAEAAAARAAALAAKAAAAA
B8: d8r1_design_ppi_1486_dldesign_0_cycle1_af2pred (protein)
chain: MKELEEAKKEAEKAREELLKAAKEAAKVDPTVATGANNAAEGAKVLIESGSLGAARAGKAIAEAALKKAQAVLDAAQKA
B9: d8r1_design_ppi_1247_dldesign_0_cycle0_af2pred (protein)
chain: SSDKENSKLIREAMKVIGETLAAARAAVAAGDLEAARAAVAEGVARLEEMAEKSKDEATRETLLRMAEALRAQGAKILA
B10: d8r1_design_ppi_14_dldesign_0_cycle1_af2pred (protein)
chain: AAAVAAAIEAAMRAAMPSDPAKAAELAALIAAKGLAGAKEAARKAMELFREDPELGKQAFAGVDAARAILAAA
B11: d8r1_design_ppi_948_dldesign_0_cycle0_af2pred (protein)
chain: SEEAKKKYEEEKKKLEELRKEAEKLAAADPAAGGAIATLIDNGIAAGDKLYEAGSVESAAKLLESVREKAERLLAELRAAVAA
B12: d8r1_design_ppi_623_dldesign_0_cycle0_af2pred (protein)
chain: SAAAAAAAAAAKAALAAAKKKAEEAVKLTPEEAAKVLGEIAAAATAALAAATDAADRAALRAAAAEVFSTGAKNLAKAAKKAEE
B13: d8r1_design_ppi_257_dldesign_0_cycle1_af2pred (protein)
chain: DEKDTATAEALGAISRAIAAAKALAATGDPEEAARLAEAARAAIAEALELAKKTTPSSQAAIEVAAARARAALDAALAKQAARAAA
B14: d8r1_design_ppi_198_dldesign_0_cycle1_af2pred (protein)
chain: AAAALQAAAAAAAARLEKLAEEAAADPRLAPAAAAARAAAAQARANPAIAAQLAANTEAFVATYRAAVEEK
B15: d8r1_design_ppi_1314_dldesign_0_cycle0_af2pred (protein)
chain: SSEEEEAKRLAARAARAAARRLEEAAEERAAEDPEAARRAAEEGRRLAEEAEKGNAEEAKRALTEITRLLREVLA
B16: d8r1_design_ppi_502_dldesign_0_cycle0_af2pred (protein)
chain: SFEEEKKKADEYMTKAAELAPPELKPAVQNMRDGILKAFEVSPKSALNLAKSALRWVKKHGSEEAAKEMEKALEHLEKAAE
B17: d8r1_design_ppi_457_dldesign_0_cycle1_af2pred (protein)
chain: AAAKAAAAAEAEALIAKAEAVVKAIKDFTALAAASTPEDGAAALRAAENLKTTAVDLATQAAALAKALGRPDLATRATAVAQAAKDAM
B18: d8r1_design_ppi_508_dldesign_0_cycle0_af2pred (protein)
chain: AGEEALEKAIKEVKELISEAAKALQESREKGIEKAKEGAKRAEKLKKEAAKEPLAERIGRVLESAKGFLEKLKEALEES
B19: d8r1_design_ppi_1006_dldesign_0_cycle0_af2pred (protein)
chain: AAAAAAAKAARTKEVIAKMKELISEAMLAKSEGTGVEALKKAAEEAKKLAKEAKAAGDTAAATVANNAAAFLETAAKAEEEAK
B20: d8r1_design_ppi_310_dldesign_0_cycle1_af2pred (protein)
chain: ALAAALNSVAALAKLAAELLETDPAAGKQLAKNVAVALAKLGLTEEAARLKAATPEELKAVAKEAAAAAKAAAAALA
B21: d8r1_design_ppi_286_dldesign_0_cycle0_af2pred (protein)
chain: SNEENAENLRLAGRAIEGVAESASAKQTADHLNNVATAAAKIDAETGKKLKAIGEEVLKTGDAKEGGEKAKKVLEEAAEKFK
B22: d8r1_design_ppi_750_dldesign_0_cycle1_af2pred (protein)
chain: SRLEEARAIAERAAAEAAAAGNVAEAVAIAQRGAAEVVRTLSPEPVEAKAEVLAHHAELAQAVIDALTAAE
B23: d8r1_design_ppi_20_dldesign_0_cycle1_af2pred (protein)
chain: KEEKAEKMKKEAEKYVERAKADAAKLAGSPQAATAAKLAASAEKSAELMKKALEEGDFGLAEVFLAAAKAAAEQLAKMAAA
B24: d8r1_design_ppi_991_dldesign_0_cycle1_af2pred (protein)
chain: AEAARTAAIAKSIAGLAKLAEKAKDDKSVVRAAATAAAAAAAKDAALGKAAAERLKAAAEATPEEAIATLKAVAAEIAAAAAA
B25: d8r1_design_ppi_487_dldesign_0_cycle0_af2pred (protein)
chain: AAAEAAKAALAAEGERLLEEAERNLKIAKEGNGEEAAKASRNTLLNLAELTKLADEAAAADPAAGKVGAELLARLREILREIEAVNLA
B26: d8r1_design_ppi_43_dldesign_0_cycle0_af2pred (protein)
chain: MEALERASRVLAEAARLAMKNPAYAPAFAEVAAAYRETIAAYKESPEAAKEAAERLEKLAAERIAAAKAAL
B27: d8r1_design_ppi_1191_dldesign_0_cycle1_af2pred (protein)
chain: AKAELKKKAEEYEKLYNAAKAALDVALADPSFSKSAKKAIAQAQVDAAKKALEAAKAYDPSQAPYWQAKLDAAQAALDAI
B28: d8r1_design_ppi_1191_dldesign_0_cycle0_af2pred (protein)
chain: AAAALAAQAAAYTATYNAASAALAVALADPSFSPQSQKNIAQSQVDAATKALEAATAYDPAQAAAWQAALDAAQAQLAAI
B29: d8r1_design_ppi_820_dldesign_0_cycle1_af2pred (protein)
chain: AAEAQALLQTFEANVEGAKMMGEASSLPALVRYHAITKTSATLAARAKELGLEEAAAQIEARGKELAAEAKAGLEKELAA
B30: d8r1_design_ppi_416_dldesign_0_cycle1_af2pred (protein)
chain: SDESARIKAETLGRISEAMREARRAAEEGDVERAREAAERAREAGREGAEKALELGDESTAESLRSTAEKVAERAERLAEEAAA
B31: d8r1_design_ppi_661_dldesign_0_cycle1_af2pred (protein)
chain: AAADAAAAAAAATAGANAVAAAQLALELNPKSAIDLAEAAIAHFKKLAATGSPAVAAQANAAIAALEAVKAQAKKKLAAE
B32: d8r1_design_ppi_568_dldesign_0_cycle0_af2pred (protein)
chain: AGEALNLAARGLIAAGEAGDAEAAAQAAALLAKATAALAAGDEAAAKAYAAEAAAVADPEKAPEAEAVKAAAAA
B33: d8r1_design_ppi_442_dldesign_0_cycle1_af2pred (protein)
chain: DAAAVAAIAAAAAEAAGLYVRGRAASSKDPAEAKKYYAEADALVAAMLAAGAATSPAVAAAAAAAAATVAATRAALDAIKA
B34: d8r1_design_ppi_282_dldesign_0_cycle1_af2pred (protein)
chain: STDEELAAKAAALANLNKALAIATKFDPSVLADFKKIASLILDPNKKEEAVKLLNEKAKEAEAKDPAAGAALKAAAEEAKKI
B35: d8r1_design_ppi_1356_dldesign_0_cycle0_af2pred (protein)
chain: SAELIAQTARAGAVMLAAGIAGTPEAAANAAAGTSLLLKAKAESTGSEELKALAERAAAAAATLKADPAAGRAALAALRDELEKLAK
B36: d8r1_design_ppi_493_dldesign_0_cycle1_af2pred (protein)
chain: SDARIAGAVAIMRLGAADADAATGAALREVGAAFAVSPEAGVAKAAELAAALAAARTPAAAAAGAARLAAATALGVAIAAAGA
B37: d8r1_design_ppi_1220_dldesign_0_cycle0_af2pred (protein)
chain: KEEEADKLAVEAMRLLGEAAELTKKATTKEQVEAAKKKAEEAKKKAEELLKVDPRKKGLAEALKSAAKKVLEAAEKKEKEL
B38: d8r1_design_ppi_713_dldesign_0_cycle1_af2pred (protein)
chain: AEFLAQGRAAAAATSPANAAALEAAYAAAKAQEDKMEGMKILLATATTLAAASTPAEAVLIGKAAAYFIADLLS

Chain of PDL1, Q9NZQ7 (Q9NZQ7 whole entry): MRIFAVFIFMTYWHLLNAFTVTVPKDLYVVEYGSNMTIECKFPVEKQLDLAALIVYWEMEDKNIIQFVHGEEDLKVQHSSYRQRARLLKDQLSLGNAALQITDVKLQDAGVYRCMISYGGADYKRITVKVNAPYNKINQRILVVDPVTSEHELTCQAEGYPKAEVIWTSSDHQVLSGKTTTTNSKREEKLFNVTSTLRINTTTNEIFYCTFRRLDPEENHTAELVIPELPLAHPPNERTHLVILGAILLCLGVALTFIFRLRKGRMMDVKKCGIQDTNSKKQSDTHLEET

This test concerns the target PDL1, Q9NZQ7.
Consider B1, for which the “binding in a display sort” value was “not found”.
Consider B2, for which the “binding in a display sort” value is “not found”.
In the case of B3, the “binding in a display sort” value was “not found”.
Regarding B4, the “binding in a display sort” value is “not found”.
Regarding B5, the “binding in a display sort” value is “not found”.
Regarding B6, the “binding in a display sort” value was “not found”.
In the case of B7 it was “not found”; in that of B8, “not found”; in that of B9, “not found”.
With B10, the “binding in a display sort” value was “binds (active)”.
For the molecule B11, the “binding in a display sort” value was “not found”.
As for B12, the “binding in a display sort” value was “not found”.
Regarding B13, the “binding in a display sort” value was “not found”.
In the case of B14 it was “not found”.
With B15, the “binding in a display sort” value was “not found”.
Turning to B16, the “binding in a display sort” value was “not found”.
For B17, the “binding in a display sort” value was “not found”.
In the case of B18, the “binding in a display sort” value is “not found”.
Take B19: the “binding in a display sort” value was “not found”.
In the case of B20 it was “not found”; in that of B21, “not found”.
As for B22, the “binding in a display sort” value is “not found”.
Take B23: the “binding in a display sort” value was “not found”.
On to B24, for which the “binding in a display sort” value was “not found”.
In the case of B25 it was “not found”; in that of B26, “not found”.
In the case of B27 it was “not found”; in that of B28, “not found”.
In the case of B29 it was “not found”; in that of B30, “not found”.
Turning to B31, the “binding in a display sort” value is “not found”.
In the case of B32, the “binding in a display sort” value is “not found”.
On to B33, for which the “binding in a display sort” value was “not found”.
In the case of B34 it was “not found”; in that of B35, “not found”.
B36: the “binding in a display sort” value was “not found”.
Consider B37, for which the “binding in a display sort” value was “not found”.
For B38, the “binding in a display sort” value was “not found”.
